TDP1 inh: blocks human tyrosyl-DNA phosphodiesterase 1; AID 485290; recombinant TDP1, AlphaScreen DNA substrate cleavage; 350,000 compounds, 0.28% hits; Potency, µM (top dose mostly 130 µM), without a hit: at the highest dose activity change, negative = inhibition, usual class: inhibitors; Q9NUW8; note: potency is the fitted concentration of half-maximal effect; % is set by controls: 0 for no effect and ±100 for the full control effect; nearly all actives have a fitted effect of over 40% in size
Target sequence (Q9NUW8 whole entry, looked up): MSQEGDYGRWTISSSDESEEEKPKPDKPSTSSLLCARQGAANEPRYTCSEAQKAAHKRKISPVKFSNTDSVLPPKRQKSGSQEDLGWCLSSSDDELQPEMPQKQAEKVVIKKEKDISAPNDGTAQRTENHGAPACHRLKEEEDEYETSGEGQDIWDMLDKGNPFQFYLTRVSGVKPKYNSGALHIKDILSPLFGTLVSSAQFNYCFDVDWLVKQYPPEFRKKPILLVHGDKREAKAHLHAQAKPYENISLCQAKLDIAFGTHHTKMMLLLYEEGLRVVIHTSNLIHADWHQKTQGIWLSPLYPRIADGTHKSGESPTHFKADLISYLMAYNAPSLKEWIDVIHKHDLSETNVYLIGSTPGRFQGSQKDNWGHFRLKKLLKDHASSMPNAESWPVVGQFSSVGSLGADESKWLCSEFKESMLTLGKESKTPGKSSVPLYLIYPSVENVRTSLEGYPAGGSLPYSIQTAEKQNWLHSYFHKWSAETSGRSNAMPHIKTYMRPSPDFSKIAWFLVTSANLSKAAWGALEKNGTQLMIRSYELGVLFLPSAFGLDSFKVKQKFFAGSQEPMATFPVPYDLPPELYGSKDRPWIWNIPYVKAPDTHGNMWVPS
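Enzyme-compound mixtures sat 15 min at room temperature, followed by a 5 min reaction with 15 nM final substrate and 10 min with AlphaScreen beads. Recombinant human Tdp1 was used at 1 nM final.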
TGFb inhibitor: inhibitors of TGF-b signaling. HepG2 CAGA-GFP TGF-b/SMAD3 reporter, GFP fluorescence, 18 h; TGF-beta stimulated, 500 pg/mL final. Potency, µM (series often up to 46.1 µM), for the others: top-dose activity, negative = inhibition, hits mostly inhibitors. 410,000 compounds, 1.2% hits. AID 588855; note: potency is the fitted concentration of half-maximal effect; % is set by controls: 0 for no effect and ±100 for the full control effect; nearly all actives have a fitted effect of over 65% in size
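HEPG2 CAGA-GFP reporter cells (1000/well, DMEM with 1% FBS) received compounds, then recombinant TGF-beta at 500 pg/mL final for 18 hours at 37 degrees C. Per-cell GFP summed per well was normalised to unstimulated and stimulated DMSO controls before curve fitting.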
IL1B secr inh: blocks inflammasome-driven IL-1 beta release | activity change, % at 57.5 µM | 360,000 compounds, 4.7% hits | THP-1 LPS/ATP IL-1B secretion, AlphaLISA, 16 h; stronger effect = lower value | AID 743279; in the data active = activity change below about -50%; inconclusive = mostly about -30% to -49%; note: % is set by controls: 0 for no effect and ±100 for the full control effect
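THP-1 cells pretreated 1 hr with compounds (up to 57.5 uM final), then stimulated with LPS (250 ng/mL final) plus ATP (1.25 mM final); secreted IL-1B measured by AlphaLISA after 16 hr, decreased signal indicating inhibition.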
HepG2 viability: HepG2 cytotoxicity, counter-screen for TGF-b inhibitors | Potency, µM (doses to about 46.1 µM), for the others: at the highest dose activity change, negative = cytotoxicity, usual class: cytotoxic | 410,000 compounds, 0.76% hits | HepG2 CAGA-GFP viability, ATP luminescence, 18 h; note: potency is the fitted concentration of half-maximal effect
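HepG2 CAGA-GFP cells (1000/well, DMEM with 1% FBS) received compound, then TGF-beta at 500 pg/mL final, and were incubated 18 hours at 37 degrees C. Viability was read by CellTiter-Glo luminescence. Media-only wells were set as complete cell-killing and DMSO as no toxicity.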
DT40 TDP1 CPT: DT40-hTDP1 cell growth loss with CPT. chicken DT40 Tdp1-/-;hTDP1 cells + 20 nM CPT, ATP luminescence, 48 h. AID 686979. Potency, µM (series often up to 46.2 µM), for inactives: at the top dose activity change, negative = growth inhibition, most hits filed as inhibitors. 420,000 compounds, 12% hits; note: potency is the fitted concentration of half-maximal effect; % is set by controls: 0 for no effect and ±100 for the full control effect; nearly all actives have a fitted effect of over 55% in size
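Cell growth measured by CellTiter-Glo luminescence after a minimum 48 h, 37 C compound exposure with 20 nM CPT in Tdp1-knockout DT40 cells stably expressing hTDP1, seeded 400/well; qHTS titration format.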
TDP1 cell noCPT: qHTS for Inhibitors of human tyrosyl-DNA phosphodiesterase 1 (TDP1): qHTS in cells in absence of CPT; 420,000 compounds, 15% hits; DT40 Tdp1-/- hTDP1 cells, no CPT, ATP luminescence, 48 h; Potency, µM (series often up to 46.2 µM), without a hit: at the highest dose activity change, negative = growth inhibition, actives largely listed as inhibitors; note: potency is the fitted concentration of half-maximal effect; % is set by controls: 0 for no effect and ±100 for the full control effect; nearly all actives have a fitted effect of over 55% in size
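Stably hTDP1-transfected Tdp1-null chicken DT40 cells were treated with library compounds minus camptothecin and grown for at least 48 hr at 37 °C, after which cellular ATP was quantified by luminescence.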
Active calls of the source: *; i = inactive; ? = inconclusive; . = no result shown; ! = not confirmed by another sample; [ ] = dose if it differs, or a comment. An excerpt weighted towards active compounds, which were near 19% of everything screened. Unless noted, calls come from the whole dose curve; as a rule, active = well fitted curve in the direction sought with a large enough effect; inconclusive = small, poorly fitted or top-dose-only effect, or another doubt; inactive = no such curve, though single readings can be large; an effect the other way counts as inactive or inconclusive.

SMILES | TDP1 inh | TGFb inhibitor | IL1B secr inh | HepG2 viability | DT40 TDP1 CPT | TDP1 cell noCPT
COc1ccc(C(=O)CC(Nc2ccc([N+](=O)[O-])cc2)c2ccc(OC)cc2)cc1 (centres undefined) | 7.9% | 2.7% | -7.5 | -2.0% | ? | 18.4µM*
COC(=O)c1ccc(C(=O)OC)c(NC(=O)CN(C)Cc2cccc(Cl)c2Cl)c1 | 5.3% | 7.8% | 19.6 | -2.8% | ? | ?
COc1ccc(N2CCN(C(=O)COCc3cc(-c4ccc5c(c4)OCO5)on3)CC2)cc1 | 4.4% | -1.9% | -18.6 | -7.7% | ? | 18.4µM*!
Cc1nccc2[nH]c(=O)c(C(=O)NC3CCCCC3C)cc12 (centres undefined) | 6.8% | 0.5% | -8.9 | -2.9% | ? | 16.4µM*
Brc1ccc(-c2c[n+]3c(n2-c2ccccc2)SCC3)cc1 | . | -0.7% | . | -2.3% | 5.8µM* | 5.8µM*
COc1ccc(OC)c(/C=C/c2[nH]c(=O)[nH]c(=O)c2[N+](=O)[O-])c1 | . | 8.1% | -59.0* | 2.8% | 18.6% | 1.8%
COc1cn(CC(=O)Nc2ccc(F)cc2)c(CN2CCCCC2)cc1=O | -5.4% | 4.2% | . | 3.4% | 3.1% | -19.1%
COCCn1c(SCC(=O)Nc2cccc(F)c2)nc2c([nH]c3ccccc32)c1=O | -0.2% | 1.9% | i | 0.0% | -22.8% | -14.9%
Cc1nnc(SCCn2c(N(C)Cc3ccccc3)nc3c2c(=O)n(C)c(=O)n3C)s1 | . | -6.3% | 6.8 | -13.4% | ? | 11.2µM*
COc1cc2c(cc1NC(=O)COCC(=O)O)oc1ccccc12 | . | 1.0% | -2.1 | -2.3% | 13.4% | 2.0%
O=C1CN(CCN2CC(=O)NC(=O)C2)CC(=O)N1 | . | -0.8% | . | 12.6% | 7.94µM* | 7.08µM*
Cc1ccc(NCc2cc3cc4c(cc3n(CC(=O)Nc3ccc(C)cc3)c2=O)OCCO4)cc1 | 0.0% | -8.7% | . | -12.3% | 7.31µM* | 8.2µM*
CCOC(=O)Cn1c(S(=O)(=O)Cc2ccccc2)nc2ccccc21 | 2.6% | ? | 14.6 | -43.3% | -2.4% | ?
O=C(c1cc(-c2cccs2)nn1-c1ccccc1)N1CCN(S(=O)(=O)c2ccccc2)CC1 | 0.0% | -11.2% | -14.1 | 7.1% | ? | 18.4µM*
CCC1CN(C(=O)N2CCC(C(=O)NCCN(CC)CC)CC2)c2cc(C)ccc2O1 (centres undefined) | 7.8% | -5.5% | . | 3.9% | -12.7% | -19.8%
Cc1ccc(NS(=O)(=O)c2ccc3c(c2)n(C)c(=O)n3C)cc1C | 2.2% | -11.5% | 152.2 | -21.8% | 16.4µM* | 20.6µM*
CC1Cc2cc(S(=O)(=O)N3CCN(C)CC3)ccc2N1C(=O)C1CC1 (centres undefined) | -1.3% | -8.1% | -3.7 | 2.5% | -6.0% | 10.0%
COc1ccc(C(C(=O)NC2CCCC2)N(C(=O)c2snc(C(N)=O)c2N)C2CCCC2)cc1OC (centres undefined) | . | 16.7% | -11.2 | 14.7% | -15.3% | 7.5%
COc1ccccc1C(=O)N1CCN(CCNC(=O)C(=O)Nc2ccc(Br)c(C)c2)CC1 | 0.5% | ? | -4.4 | -37.0% | ? | 10.3µM*
COCC(C)NC(=O)c1cnn2c(C(F)F)cc(-c3ccccc3)nc12 (centres undefined) | 1.1% | 7.1% | . | -4.4% | -20.7% | ?
CCOC(=O)N1CCc2c(sc(NC(C)=O)c2C(N)=O)C1 | . | -28.2% | -11.1 | -4.2% | -16.7% | -7.3%
CC(C)Oc1ccc(/C=N/NC(=O)c2nnn(-c3nonc3N)c2CN(C)c2ccccc2)cc1 | 3.4% | ? | 61.4 | -8.4% | ? | ?
